The values that follow come from PubChem BioAssay.

A short description of test [1]: yeast TOR pathway RPL19A-GFP modulators, primary screen, cell-based, S. cerevisiae, multiplex flow cytometry (AID 1862; in the data active means percent of DMSO control GFP below about 86%;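 further: lower values mimic rapamycin by blocking the RPL19A rise seen in DMSO cells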). Particulars: S. cerevisiae RPL19A-GFP strain, flow cytometry fluorescence, 3 h; at 10 µM; stronger effect = lower value.
Test [2] in a line: modulators of MEP2-GFP levels in yeast, primary screen, S. cerevisiae, multiplex flow cytometry (AID 1867;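 active means GFP response, as percent of the DMSO control, above the screen-wide mean plus 3 SD, about 139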;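 further: median GFP channel fluorescence of barcode-gated MEP2-GFP cells measured by flow cytometry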). Particulars: S. cerevisiae MEP2-GFP strain, 3 h, at 10 µM, stronger effect = higher value, 100% means same as DMSO wells.
The nature of test [3]: modulators of CIT2-GFP expression in yeast, primary screen, S. cerevisiae, GFP fusion, multiplex flow cytometry (AID 1870).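 Further: barcoded CIT2-GFP strain pooled with four other GFP strains with rapamycin as positive control; median GFP fluorescence per well over plate mean of DMSO wells so 100% = DMSO.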 Particulars: 3 h, at 10 µM, stronger effect = higher value.
The nature of test [4]: modulators of LAP4-GFP expression in yeast, primary screen, S. cerevisiae, multiplex flow cytometry (AID 1873;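 active means GFP signal, as percent of the solvent control, above the screen mean plus 3 SD, about 149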). Particulars: 3 h, at 10 µM, stronger effect = higher value.
Test [5] can be described thus: modulators of AGP1-GFP expression in yeast TOR pathway, primary screen, cell-based, multiplex flow cytometry, S. cerevisiae (AID 1887;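 active means GFP signal above the screen-wide mean plus 3 SD, that is over about 124.5% of the solvent control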;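 further: AGP1-GFP fusion strain of S. cerevisiae within a five-strain barcoded multiplex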). Particulars: 3 h, at 10 µM, stronger effect = higher value.
The nature of test [6]: inhibitors of CD8+ T cell-vesicle binding, pilot screen, LFA-1/ICAM-1 modulator project, MLPCN validation set, flow cytometry (AID 2523;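 active means response below a set limit, under 55% cells CD8-positive and vesicle-bound, and CD8 cells' 90th-percentile brightness under 279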;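 on vesicle binding response: mean PE anti-B7-1 fluorescence of CD8+ cells relative to row control; 100% = QL9-loaded vesicles with DMSO vehicle in the same plate row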). Particulars: 2C mouse CD8+ T cells, at 7 µM, stronger effect = lower value; double positive events: measured here: CD8+/vesicle+ event percentage.
Test [7] has as its target Integrin beta-1 (Homo sapiens) + Integrin alpha-4 (Homo sapiens) (UniProt P13612+P05556). The test is described as follows: inhibition of HUTS-21 binding to VLA-4, pilot screen, VLA-4 allosteric modulator project, U937 cells, HUTS-21 mAb, flow cytometry, validation set (AID 2674;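 active means inhibition above 50%, about 3 SD of the validation set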;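 further: antibody binding induced by the VLA-4 ligand LDV present at three times its Kd; 0% = LDV ligand with antibody and no compound and 100% = antibody without LDV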). Particulars: HUTS-21 LIBS mAb binding, at 6.7 µM, stronger effect = higher value, binding induced by LDV ligand.

A short description of test [8]: superoxide lowering in aged yeast cells, pilot screen, validation compound set (AID 2706;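 active means superoxide response below 65% of plate, a cut near 3 SD across the whole screen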;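 further: yeast exposed to compound for one week at 30 degrees C before staining; 100% = mean of all compound wells on the same plate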). Particulars: S. cerevisiae aging, superoxide DHE fluorescence; at 10 µM; stronger effect = lower value.
Test [9] has as its target Beta-adrenergic receptor kinase 1 (Homo sapiens) (UniProt P25098). The test is described as follows: GRK2 binders displacing RNA aptamer, biochemical, validation, human GRK2, bead flow cytometry (AID 488806;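 active means aptamer binding inhibition above 30%, about 3 SD of noise from non-fluorescent compounds; inactive means inhibition at or below 30%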). Particulars: bead-bound GRK2, FAM-aptamer displacement, at 10 µM, stronger effect = higher value.
The target in test [10] is Beta-2 adrenergic receptor (Homo sapiens) (UniProt P07550). The test is described as follows: beta2AR agonists driving receptor internalization, pilot screen, cell-based, FAP fluorogen, flow cytometry, validation set (AID 504459;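 active means percent response above 42, roughly 3 SD of non-fluorescent test compounds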;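 further: agonist-driven loss of surface beta2AR via internalization measured by FAP dye flow cytometry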). Particulars: Am2.2-beta2AR cells, FAP surface receptor flow cytometry; at 10 µM; stronger effect = higher value.
Test [11] addresses AP-2 complex subunit beta (Homo sapiens) (UniProt P63010). Nature of the test: inhibitors of arrestin peptide binding to AP2, pilot screen, biochemical, validation set, GST-AP2 beads, flow cytometry (AID 504541;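 active means inhibition above 54%, about 3 SD of non-fluorescent compounds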;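 further: AP2 carries R879A mutation and is captured from E. coli lysate; bead-bound FITC arrestin peptide fluorescence measuring arrestin peptide binding to AP2; 0% = DMSO wells and 100% = excess unlabeled arrestin peptide control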). Particulars: FITC arrestin peptide, at 10 µM, stronger effect = higher value, AP2 beta2 appendage fragment, R879A mutant.
Test [12] in a line: yeast V-ATPase proton transport modulators, S. cerevisiae, pHLuorin, HTS validation (AID 504600; in the data active means response above about 15%;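 further: plate controls were DMSO for no effect and reference compound for full effect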). Particulars: S. cerevisiae pHLuorin cytosolic pH, at 10 µM, stronger effect = higher value.
Test [13] relates to anti-desmoglein-3 scFv antibody binding to human DSG3. Nature of the test: inhibitors of anti-DSG3 scFv binding to DSG3, pilot screen, biochemical, validation compound set, bead-based, flow cytometry (AID 588368;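 active means binding below the plate cutoff, the plate median minus 3 SD, with a reading above zero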;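 further: signal is the median channel fluorescence of bead-bound GFP antibody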). Particulars: Protein G beads, DSG3-Fc, scFv-GFP binding, at 10 µM, stronger effect = lower value.
Test [14] in a line: inhibitors of fungal efflux pumps CDR1, CDR2, MDR1, pilot screen, validation compound set, multiplex, phenotypic (AID 588506;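 active means efflux inhibition above 0.42, the validation set average plus 4 SD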;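 further: Nile Red retained in cells so higher fluorescence means more efflux inhibition; 0 = negative control wells and 1 = enniatin B 25 µM full block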). Particulars: S. cerevisiae pump-expressing triplex, Nile Red efflux flow cytometry; at 10 µM; stronger effect = higher value; the pumps come from Candida albicans.
The target of test [15] is ATP-binding cassette sub-family B member 6 (Homo sapiens) (UniProt Q9NP58). Nature of the test: ABCB6 transporter inhibitors, pilot screen, K562-ABCB6 cells, flow cytometry, validation set (AID 588550;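 active means inhibition above the screen-wide mean plus 3 SD, about 51%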;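 further: 0% = DMSO wells and 100% = benzethonium chloride 70 µM positive control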). Particulars: K562-ABCB6 porphyrin accumulation, 1 h, at 10 µM, stronger effect = higher value.
Test [16] in a line: promoters of myeloid differentiation in arrested cells, primary screen, cell-based, GFP/MAC1 double positive, flow cytometry, validation set (AID 588685;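 active means differentiation response of at least 50%, scaled between solvent and reference control, from cells with both markers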;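 further: compound exposure lasts four days before antibody staining and flow analysis; 0% = DMSO wells and 100% = 5 µM fulvestrant positive control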). Particulars: ER-HoxA9 marrow cells, stronger effect = higher value, normalized: vehicle 0, fulvestrant 100.

Each structure is given as a SMILES string. Records with an inconclusive call do not appear. Active and inactive are the calls of the source.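 How the source made its calls, unless noted: active means percent response above a set limit, the screen-wide mean plus 3 SD (cut at about 130% in these data); inactive means the rest.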

Chain of ATP-binding cassette sub-family B member 6 (Homo sapiens) (Q9NP58 whole entry, looked up): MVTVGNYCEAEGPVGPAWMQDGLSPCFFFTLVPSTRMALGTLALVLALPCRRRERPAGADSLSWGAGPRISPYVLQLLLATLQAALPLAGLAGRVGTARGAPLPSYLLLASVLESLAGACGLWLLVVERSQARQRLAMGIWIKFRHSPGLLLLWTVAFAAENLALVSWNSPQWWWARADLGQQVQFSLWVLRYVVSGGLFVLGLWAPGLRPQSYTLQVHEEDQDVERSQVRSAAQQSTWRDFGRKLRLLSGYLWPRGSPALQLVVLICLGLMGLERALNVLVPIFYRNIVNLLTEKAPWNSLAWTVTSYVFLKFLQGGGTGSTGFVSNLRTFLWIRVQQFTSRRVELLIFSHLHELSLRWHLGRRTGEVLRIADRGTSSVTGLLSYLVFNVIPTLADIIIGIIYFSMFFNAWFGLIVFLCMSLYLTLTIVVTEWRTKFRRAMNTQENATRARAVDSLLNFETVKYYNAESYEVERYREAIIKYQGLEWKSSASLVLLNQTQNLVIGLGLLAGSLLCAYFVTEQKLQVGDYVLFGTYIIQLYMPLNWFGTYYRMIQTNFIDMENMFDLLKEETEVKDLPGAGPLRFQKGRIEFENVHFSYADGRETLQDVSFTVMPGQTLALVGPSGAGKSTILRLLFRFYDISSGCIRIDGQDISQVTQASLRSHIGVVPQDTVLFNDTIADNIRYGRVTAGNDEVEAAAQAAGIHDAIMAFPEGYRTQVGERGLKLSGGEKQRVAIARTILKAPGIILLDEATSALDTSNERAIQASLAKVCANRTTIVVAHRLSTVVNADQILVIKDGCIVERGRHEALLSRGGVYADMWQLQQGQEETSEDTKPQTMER
Chain of Beta-adrenergic receptor kinase 1 (Homo sapiens) (P25098 whole entry, looked up): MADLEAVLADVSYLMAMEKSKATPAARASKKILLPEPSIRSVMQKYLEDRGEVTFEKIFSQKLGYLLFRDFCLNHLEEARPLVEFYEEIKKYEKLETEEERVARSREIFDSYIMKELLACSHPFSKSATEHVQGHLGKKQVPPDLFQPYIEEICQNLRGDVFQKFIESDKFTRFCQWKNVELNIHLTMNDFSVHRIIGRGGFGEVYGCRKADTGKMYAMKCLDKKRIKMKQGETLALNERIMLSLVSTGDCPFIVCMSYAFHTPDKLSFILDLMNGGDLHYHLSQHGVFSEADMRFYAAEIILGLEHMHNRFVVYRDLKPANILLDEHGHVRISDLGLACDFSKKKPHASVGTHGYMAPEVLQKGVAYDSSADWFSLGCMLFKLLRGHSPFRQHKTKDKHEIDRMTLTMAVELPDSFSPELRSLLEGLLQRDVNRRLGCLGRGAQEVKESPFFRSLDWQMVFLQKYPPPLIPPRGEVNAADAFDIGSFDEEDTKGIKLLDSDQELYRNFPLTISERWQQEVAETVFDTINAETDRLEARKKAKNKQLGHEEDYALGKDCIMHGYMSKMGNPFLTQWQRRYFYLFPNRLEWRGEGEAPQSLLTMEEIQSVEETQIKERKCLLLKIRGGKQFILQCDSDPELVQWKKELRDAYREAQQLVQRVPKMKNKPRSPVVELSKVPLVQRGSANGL
Chain of AP-2 complex subunit beta (Homo sapiens) (P63010 whole entry, looked up, the tested form may be a part, one chain of several): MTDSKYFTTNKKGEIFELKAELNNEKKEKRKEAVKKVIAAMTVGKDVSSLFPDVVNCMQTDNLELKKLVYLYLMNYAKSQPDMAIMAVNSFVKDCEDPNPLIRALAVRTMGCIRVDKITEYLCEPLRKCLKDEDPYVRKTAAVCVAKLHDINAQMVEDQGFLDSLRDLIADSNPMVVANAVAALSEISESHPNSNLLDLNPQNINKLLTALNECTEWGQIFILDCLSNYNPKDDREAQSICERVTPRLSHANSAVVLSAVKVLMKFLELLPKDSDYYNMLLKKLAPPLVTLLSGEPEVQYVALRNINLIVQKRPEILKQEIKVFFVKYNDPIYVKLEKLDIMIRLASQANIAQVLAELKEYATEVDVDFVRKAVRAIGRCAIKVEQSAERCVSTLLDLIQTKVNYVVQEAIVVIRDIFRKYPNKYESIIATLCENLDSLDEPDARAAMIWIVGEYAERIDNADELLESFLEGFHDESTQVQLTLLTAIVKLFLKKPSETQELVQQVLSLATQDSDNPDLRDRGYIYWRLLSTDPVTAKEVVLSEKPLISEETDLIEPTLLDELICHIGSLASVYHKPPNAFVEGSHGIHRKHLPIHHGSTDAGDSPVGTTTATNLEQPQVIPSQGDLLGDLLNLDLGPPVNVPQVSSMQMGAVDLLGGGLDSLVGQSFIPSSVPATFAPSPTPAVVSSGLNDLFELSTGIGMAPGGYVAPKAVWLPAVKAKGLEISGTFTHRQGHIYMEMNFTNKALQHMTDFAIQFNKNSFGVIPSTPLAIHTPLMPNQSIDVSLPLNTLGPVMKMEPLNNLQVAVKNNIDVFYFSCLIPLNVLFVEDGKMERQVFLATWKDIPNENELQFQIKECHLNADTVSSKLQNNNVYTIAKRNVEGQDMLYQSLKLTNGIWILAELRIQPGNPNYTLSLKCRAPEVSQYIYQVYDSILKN
Chain of Integrin beta-1 (Homo sapiens) + Integrin alpha-4 (Homo sapiens) (P05556 whole entry, looked up): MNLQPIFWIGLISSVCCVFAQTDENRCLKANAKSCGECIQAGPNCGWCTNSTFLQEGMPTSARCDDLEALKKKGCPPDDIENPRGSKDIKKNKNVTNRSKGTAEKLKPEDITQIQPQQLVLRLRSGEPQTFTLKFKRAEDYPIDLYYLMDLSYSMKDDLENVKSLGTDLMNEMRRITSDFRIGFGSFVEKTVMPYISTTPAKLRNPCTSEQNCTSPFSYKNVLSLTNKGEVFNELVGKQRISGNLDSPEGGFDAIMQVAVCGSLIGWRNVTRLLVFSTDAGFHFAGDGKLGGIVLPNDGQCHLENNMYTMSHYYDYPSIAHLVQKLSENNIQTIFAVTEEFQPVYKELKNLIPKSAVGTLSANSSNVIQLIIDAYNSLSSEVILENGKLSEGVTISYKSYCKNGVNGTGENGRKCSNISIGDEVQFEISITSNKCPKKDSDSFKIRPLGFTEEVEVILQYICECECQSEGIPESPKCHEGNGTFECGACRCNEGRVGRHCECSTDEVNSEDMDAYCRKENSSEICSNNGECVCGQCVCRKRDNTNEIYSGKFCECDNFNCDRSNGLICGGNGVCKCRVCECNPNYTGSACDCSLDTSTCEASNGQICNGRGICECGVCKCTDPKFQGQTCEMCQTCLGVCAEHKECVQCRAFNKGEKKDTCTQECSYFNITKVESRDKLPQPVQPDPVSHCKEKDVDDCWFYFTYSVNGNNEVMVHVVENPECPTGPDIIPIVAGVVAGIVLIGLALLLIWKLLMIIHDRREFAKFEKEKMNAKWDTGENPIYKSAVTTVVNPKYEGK
Chain of Integrin beta-1 (Homo sapiens) + Integrin alpha-4 (Homo sapiens) (P13612 whole entry, looked up): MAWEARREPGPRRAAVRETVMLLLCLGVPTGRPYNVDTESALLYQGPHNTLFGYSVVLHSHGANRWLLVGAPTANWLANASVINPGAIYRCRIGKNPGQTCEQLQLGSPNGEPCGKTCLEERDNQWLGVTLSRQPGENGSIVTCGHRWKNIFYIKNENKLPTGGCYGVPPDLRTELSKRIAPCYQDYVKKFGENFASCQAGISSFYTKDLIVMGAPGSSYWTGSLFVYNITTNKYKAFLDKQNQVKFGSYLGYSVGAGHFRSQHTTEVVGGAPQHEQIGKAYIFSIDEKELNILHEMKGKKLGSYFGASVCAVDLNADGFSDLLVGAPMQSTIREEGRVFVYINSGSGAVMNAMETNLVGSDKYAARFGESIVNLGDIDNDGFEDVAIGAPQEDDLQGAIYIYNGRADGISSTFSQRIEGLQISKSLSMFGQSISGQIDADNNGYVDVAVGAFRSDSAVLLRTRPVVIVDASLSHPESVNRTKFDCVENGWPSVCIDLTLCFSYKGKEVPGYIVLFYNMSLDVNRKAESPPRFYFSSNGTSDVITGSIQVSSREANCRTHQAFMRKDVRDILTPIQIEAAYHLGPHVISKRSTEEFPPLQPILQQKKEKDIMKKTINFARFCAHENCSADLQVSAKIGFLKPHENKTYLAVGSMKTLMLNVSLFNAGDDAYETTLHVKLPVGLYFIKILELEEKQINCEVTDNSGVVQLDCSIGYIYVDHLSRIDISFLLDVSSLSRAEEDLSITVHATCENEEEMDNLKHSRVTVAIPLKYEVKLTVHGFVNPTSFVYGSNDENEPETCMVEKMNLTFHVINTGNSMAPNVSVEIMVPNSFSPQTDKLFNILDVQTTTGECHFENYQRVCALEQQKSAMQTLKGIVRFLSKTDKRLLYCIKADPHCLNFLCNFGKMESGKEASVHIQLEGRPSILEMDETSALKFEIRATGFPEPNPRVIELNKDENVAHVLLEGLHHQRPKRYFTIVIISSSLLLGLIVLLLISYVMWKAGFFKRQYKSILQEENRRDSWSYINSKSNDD
Chain of Beta-2 adrenergic receptor (Homo sapiens) (P07550 whole entry, looked up): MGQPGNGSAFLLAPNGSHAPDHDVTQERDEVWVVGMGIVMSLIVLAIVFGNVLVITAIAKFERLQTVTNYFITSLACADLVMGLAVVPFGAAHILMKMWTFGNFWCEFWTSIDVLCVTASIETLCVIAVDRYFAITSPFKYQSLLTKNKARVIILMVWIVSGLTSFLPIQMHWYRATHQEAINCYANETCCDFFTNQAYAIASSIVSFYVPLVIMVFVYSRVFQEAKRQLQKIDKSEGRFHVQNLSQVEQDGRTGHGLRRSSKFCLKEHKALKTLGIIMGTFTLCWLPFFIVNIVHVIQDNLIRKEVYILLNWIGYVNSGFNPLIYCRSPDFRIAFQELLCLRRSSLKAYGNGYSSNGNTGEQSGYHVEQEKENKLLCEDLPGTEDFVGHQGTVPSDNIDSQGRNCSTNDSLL

On to `O=C(/C=C/c1ccc2c(c1)OCO2)NCc1ccc(F)cc1`, for which the percent of DMSO control GFP in [1] was 101% (inactive). In addition, the GFP response vs DMSO in test [2] is 106% (inactive); in test [4], 108% (inactive). The percent response of DMSO control in [3] was 95.4% (inactive). Further, the GFP response, % of DMSO in test [5] is 99.7% (inactive). In addition, in [6], the double positive events came out at 60.1%. Moreover, the vesicle binding response in test [6] is 130% (inactive). Also, the inhibition in test [7] is -3.57% (inactive); in test [11], 55.2% (active); in test [15], 2% (inactive). For the same molecule, in test [8], the superoxide response (% of plate) was 108% (inactive). The aptamer binding inhibition in test [9] is 2% (inactive). For the same molecule, the response in [10] was -3.87% (inactive); in test [12] it was -3% (inactive). In [13], the binding (% of control) was 98.4% (inactive). In [14], the efflux inhibition (fraction of control) is 0.08 (inactive). In test [16], the differentiation response was 15.9% (inactive).
On to `C#C[C@]1(O)CC[C@H]2[C@@H]3CCc4cc(O)ccc4[C@H]3CC[C@@]21C`, for which the percent of DMSO control GFP in [1] is 94.4% (inactive). The GFP response vs DMSO in test [2] was 109% (inactive); in test [4] it was 84.7% (inactive). In test [3], the percent response of DMSO control was 110% (inactive). The GFP response, % of DMSO in test [5] is 100% (inactive). For the same molecule, the double positive events in test [6] is 51.2%. Further, the vesicle binding response in test [6] was 88.7% (inactive). Moreover, the inhibition in test [7] was 7.43% (inactive); in test [11], 1.36% (inactive); in [15] it was 9% (inactive). Moreover, the superoxide response (% of plate) in test [8] is 76.7% (inactive). Further, the aptamer binding inhibition in test [9] is -5% (inactive). Also, the figures for the response in [10] and in [12] were -0.6% (inactive) and 2.14% (inactive), respectively. The binding (% of control) in test [13] was 106% (inactive). The efflux inhibition (fraction of control) in [14] is 0.19 (inactive). Besides, the differentiation response in test [16] was -3.28% (inactive).
Take `Cc1ccc2[nH]c(=O)c(Cc3ccccc3)c(O)c2c1`: in test [1], the percent of DMSO control GFP is 102% (inactive). Also, the results for the GFP response vs DMSO in test [2] and in test [4] were 105% (inactive) and 94.7% (inactive), respectively. Besides, the percent response of DMSO control in test [3] is 107% (inactive). The GFP response, % of DMSO in test [5] is 102% (inactive). In test [6], this molecule showed a double positive events of 60.7%. Moreover, the vesicle binding response in [6] is 224% (inactive). The inhibition was 3.7% (inactive) in [7], -9.35% (inactive) in test [11] and -1% (inactive) in test [15]. In addition, in test [8], the superoxide response (% of plate) is 105% (inactive). Moreover, in test [9], the aptamer binding inhibition was 0% (inactive). Moreover, the response in test [10] is -3.71% (inactive); in test [12], 4.49% (inactive). Moreover, the binding (% of control) in [13] was 90.6% (inactive). In addition, the efflux inhibition (fraction of control) in test [14] was -0.07 (inactive). For the same molecule, in test [16], the differentiation response is -8.55% (inactive).
With `CCOc1ccc(NC2OC(C)C(O)C(O)C2O)c([N+](=O)[O-])c1` (stereo not drawn), in [1], the percent of DMSO control GFP is 101% (inactive). Further, the GFP response vs DMSO was 104% (inactive) in [2] and 95.3% (inactive) in test [4]. In test [3], the percent response of DMSO control was 97.8% (inactive). For the same molecule, the GFP response, % of DMSO in test [5] was 102% (inactive). This molecule also showed a double positive events in [6] of 62.7%. Also, the vesicle binding response in test [6] is 4580% (inactive). The inhibition in test [7] is -4.6% (inactive); in test [11], -9.73% (inactive); in test [15] it was -10% (inactive). Further, the superoxide response (% of plate) in [8] is 102% (inactive). Moreover, the aptamer binding inhibition in test [9] was 2% (inactive). Further, the response is 5.64% (inactive) in [10] and 2.76% (inactive) in [12]. For the same molecule, in test [13], the binding (% of control) is 94.8% (inactive). The efflux inhibition (fraction of control) in test [14] was -0.01 (inactive). Further, in test [16], the differentiation response was -2.69% (inactive).
